Screens from PubChem BioAssay.
BAZ2B inh = qHTS Assay for Inhibitors of BAZ2B | AlphaScreen BAZ2B-H3K14Ac peptide displacement | Potency, µM (series often up to 114 µM), without a hit: at the top dose activity change, negative = inhibition, most hits filed as inhibitors | actives 4.4% (n = 360,000); also: potency is read from the fitted curve at half-maximal effect; % is scaled to controls: 0 for no effect and ±100 for the full control effect; nearly all actives have a fitted effect of over 60% in size
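AlphaScreen displacement of biotin-H3(5-23)K14Ac peptide (50 nM final) from BAZ2B (50 nM final) in PBS pH 7.4, 0.01% Tween-20; complex preformed 30 min RT, then compounds (top 110 uM) 30 min RT, beads 20 min dark.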
HP1b binding inh = HTS for Inhibitors of HP1-beta Chromodomain Interactions with Methylated Histone Tails; Chromobox protein homolog 1 (Homo sapiens), P83916; AlphaScreen HP1-beta / biotin-H3K9me3 peptide binding; Potency, µM (doses to about 114 µM), without a hit: top-dose activity change, negative = inhibition, actives largely listed as inhibitors; actives 0.56% (n = 390,000); AID 540317, 2011; also: potency is read from the fitted curve at half-maximal effect; nearly all actives have a fitted effect of over 70% in size
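AlphaScreen: HP1-beta (50 nM) preformed 30 min with biotin-H3(1-18)K9me3 peptide (50 nM) in PBS pH 7.4, 0.01% Tween-20. Compound added for 30 min at RT, then streptavidin donor/nickel chelate acceptor beads (10 ug/mL) for 30 min.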
G9a block = qHTS Assay for Inhibitors of Histone Lysine Methyltransferase G9a | Histone-lysine N-methyltransferase EHMT2 (Homo sapiens), Q96KQ7 | G9a H3K9 monomethylation, AlphaScreen, 2 h | Potency, µM (series often up to 102 µM), inactives show top-dose activity, negative = inhibition, hits mostly inhibitors | actives 8.8% (n = 350,000); also: potency is read from the fitted curve at half-maximal effect; % is scaled to controls: 0 for no effect and ±100 for the full control effect; nearly all actives have a fitted effect of over 75% in size
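Readings reflect AlphaScreen signal from monomethyl-H3K9 antibody detection. HMT at 20 nM; substrate b-H3K9 500 nM; cofactor SAM 20 uM; 2 h RT reaction; compounds tested as titrations in qHTS with 15 min preincubation.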
JMJD2A Tudor inh = qHTS Assay for Inhibitors of JMJD2A-Tudor Domain. Potency, µM (titrated, usually from 114 µM), for the others: at the top dose activity change, negative = inhibition, hits mostly inhibitors. actives 4.4% (n = 390,000). AID 504339, 2011. AlphaScreen JMJD2A-Tudor / H3K4me3 peptide binding. Lysine-specific demethylase 4A (Homo sapiens), O75164; also: potency is read from the fitted curve at half-maximal effect; % is scaled to controls: 0 for no effect and ±100 for the full control effect; nearly all actives have a fitted effect of over 50% in size
PI5P4Ka inh = qHTS for Inhibitors of phosphatidylinositol 5-phosphate 4-kinase (PI5P4K). actives 1.2% (n = 330,000). PI5P4Kalpha enzyme, ADP-Glo luminescence, 60 min; hits give low values. max response, %. Phosphatidylinositol 5-phosphate 4-kinase type-2 alpha (Homo sapiens), P48426; active = max response of -50% or lower; inconclusive = between -30% and -50%; inactive = -30% or higher; also: value at the top dose of about 77 µM; % is scaled to controls: 0 for no effect and ±100 for the full control effect
Target sequence (P48426 whole entry, looked up): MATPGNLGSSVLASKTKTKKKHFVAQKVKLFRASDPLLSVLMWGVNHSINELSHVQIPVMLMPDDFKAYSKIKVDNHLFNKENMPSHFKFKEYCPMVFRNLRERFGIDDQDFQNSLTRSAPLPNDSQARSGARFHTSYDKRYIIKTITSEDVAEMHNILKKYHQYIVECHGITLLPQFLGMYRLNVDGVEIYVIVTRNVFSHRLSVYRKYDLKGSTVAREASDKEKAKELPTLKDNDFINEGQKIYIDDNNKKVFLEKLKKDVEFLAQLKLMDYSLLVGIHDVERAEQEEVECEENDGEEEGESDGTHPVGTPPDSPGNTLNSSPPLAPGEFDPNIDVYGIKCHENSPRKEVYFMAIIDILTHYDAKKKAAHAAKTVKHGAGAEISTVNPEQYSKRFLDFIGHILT
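ADP-Glo luminescence end-point after a 60 min room-temperature kinase reaction. PI5P4Kalpha and substrate in HEPES pH 7.4 buffer with EGTA, 0.1% CHAPS and 5% DMSO; ATP at 5 microM final.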
L3MBTL1 block = qHTS Assay for the Inhibitors of L3MBTL1; AID 485360, 2010; Potency, µM (series often up to 57.1 µM), for the others: top-dose activity, negative = inhibition, hits mostly inhibitors; Lethal(3)malignant brain tumor-like protein 1 (Homo sapiens), Q9Y468; actives 0.66% (n = 230,000); AlphaScreen L3MBTL1–H3K9me1 peptide binding; also: potency is read from the fitted curve at half-maximal effect; % is scaled to controls: 0 for no effect and ±100 for the full control effect; nearly all actives have a fitted effect of over 60% in size
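AlphaScreen proximity signal between nickel-chelate acceptor and streptavidin donor beads (final 10 ug/mL) reports binding of 50 nM L3MBTL1 to 75 nM biotin-H3 K9me1 peptide; complex incubated with compounds 30 min at room temperature; cefsulodin titration as control.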
* hit, by the source's call; ? = inconclusive; . = not tested or not shown; [ ] = remark or other dose. This is a sample that favours compounds with a hit; in the whole collection about 11% have one here. Unless noted, calls follow the shape of the dose curve; as a rule, active = well fitted inhibition curve with a large enough effect; inconclusive = small, poorly fitted or top-dose-only effect; inactive = no such curve, though single readings can be large or run the other way.

SMILES	BAZ2B inh	HP1b binding inh	G9a block	JMJD2A Tudor inh	PI5P4Ka inh	L3MBTL1 block
Cc1cn2c(=O)cc(COC(=O)COc3ccccc3C)nc2s1	1%	45%	0%[59 µM]	-3%	.	.
COc1ccc(C(=O)NC(=S)Nc2cccnc2)cc1Cl	-3%	6%	50µM*	?	-17	.
CCCCCCCCCCCCCC[N+](C)(C)Cc1ccccc1	.	.	-31%[12.7 µM]	.	.	.
Cc1cc(=O)oc2cc(OCC(=O)N3CCOCC3)ccc12	-5%	-42%	7.1µM*	79µM*	-22	-7%
CCOc1ccc(-c2nc(SCC(=O)c3ccccc3)n[nH]2)cc1	-15%	20%	14µM*	25µM*	.	.
CCOc1ccc(/C=C2\SC(=S)N(CC(=O)NCCCN3CCOCC3)C2=O)cc1	-31%	-25%	?	?	-9	.
CC1(C(=O)O)CCCN1C(=O)c1ccc(Cl)cc1Cl (configuration not stated)	.	.	.	.	7	.
Cc1cccc(OCC(=O)Nc2ccc(S(=O)(=O)N(Cc3ccccc3)c3ccccc3)cc2)c1	-13%	44%	1%[59 µM]	-9%	.	.
COc1ccc(NC(=O)C2CCC(CNS(=O)(=O)c3ccc(Br)s3)CC2)cc1OC (configuration not stated)	1%	15%	-7%[59 µM]	-15%	.	.
COc1cccc(C=Nc2cc(C)on2)c1O	-1%	59%	?	-11%[57.1 µM]	-5	.
O=C(NNC(=S)NC(=O)c1cccnc1)c1ccccc1	4%[57.1 µM]	1%	28µM*	?	-14	5%
c1ccc(CCc2nn3c(Cn4nnc5ccccc54)nnc3s2)cc1	-7%	?	?	?	-28	-13%
O=C(O)CCCCC1CCSS1 (configuration not stated)	1µM*	18%	1.8µM*	-21%	1	3.2µM*
Cc1ccc(-n2c3c(c(=O)[nH]c2=O)C(NC(=O)c2ccccc2F)(C(F)(F)F)C(=O)N3)cc1C (configuration not stated)	-14%	32%	7%[59 µM]	-3%	.	.
CSC1=C(C#N)C(=O)NC(c2ccc(Cl)cc2)S1 (configuration not stated)	?	-4%	32µM*	-20%	-15	.
CN(C)C(=O)NC1c2ccccc2-c2ccccc21	2%	35%	5%	2%	2	.
Cc1ccc(CNC(=O)CN2CCN(c3ccc(F)cc3)CC2)cc1	6%	44%	.	-10%	1	-3%
CCOC(=O)C1(C)C=C(Nc2ccc(O)cc2)C(=O)N1c1ccc(O)cc1 (configuration not stated)	50µM*	-15%	8.9µM*	?	1	-26%
c1ccc(CC2CCN(Cc3ccccn3)CC2)cc1	50µM*	?	.	7.9µM*	-4	-5%
CC(C)(C)C1CCc2c(sc3c2C(=O)NC(c2ccco2)N3)C1 (configuration not stated)	-1%	13%	10µM*	?	.	9%
CCCn1c(N)c(N(CCOC)C(=O)CSCC(=O)Nc2cccc(C)c2)c(=O)[nH]c1=O	2%	29%	50µM*	-3%	3	3%
CCOC(=O)CSc1nc2ccc(NC(=O)COc3ccc(F)cc3)cc2s1	1%	100%	20%[59 µM]	-7%	.	.
